Source: PubChem (National Center for Advancing Translational Sciences (NCATS))
PINK1 modulator: changes PINK1 expression; PINK1 immunofluorescence, high-content cytometry, 24 h; Potency, µM (doses to about 76.6 µM), for inactives: top-dose activation (PINK1 increase), usual class: activators; 410,000 tested, 0.2% active; AID 624263; active = well fitted activation curve with a large enough effect; inconclusive = small, poorly fitted or top-dose-only effect; cell line not stated here; note: % of control where 0% means no effect; nearly all actives have a fitted effect of over 65% in size
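Readout is PINK1 immunofluorescence, quantified alongside mitochondrial, cell and nuclear markers by laser-scanning microplate cytometry. Cells from a stable line were exposed to compound titrations (5 concentrations) for 24 hours, with CCCP controls.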
Gal4-VP16 FLuc: counter-screen for ROR gamma inhibitors: Gal4-VP16 reporter; Drosophila S2 Gal4-VP16 UAS-luciferase, luminescence, 20 h; Potency, µM (doses to about 53.6 µM), for inactives: at the highest dose activity, negative = inhibition, most hits filed as inhibitors; 310,000 tested, 3.5% active;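 note: Gal4-VP16 expression switched on by copper sulfate through the metallothionein promoter; % is set by controls: 0 for no effect and ±100 for the full control effect; nearly all actives have a fitted effect of over 50% in size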
RORgamma inh: blocks mouse ROR gamma transcriptional activity; Drosophila S2 Gal4-RORgamma UAS-luciferase reporter, 20 h; P51450; Potency, µM (series often up to 53.6 µM), for inactives: at the top dose activity change, negative = inhibition, usual class: inhibitors; 310,000 tested, 5.4% active; note: % is set by controls: 0 for no effect and ±100 for the full control effect; nearly all actives have a fitted effect of over 60% in size
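ROR gamma transcriptional activity was tracked as Gal4-UAS luciferase output in stably transfected Drosophila Schneider cells, with compound added 1 hr before 700 uM copper sulfate induction and a 20 hr ambient-temperature incubation.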
Sfp inh: blocks B. subtilis Sfp PPTase activity. Biochemical Sfp PPTase activity, qHTS. Potency, µM, for inactives: largest response in the series, negative = inhibition, hits mostly inhibitors. 310,000 tested, 3.5% active. AID 1490;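 note: the enzyme is Sfp with the accession as filed and its product quenches rhodamine fluorescence; 0% = enzyme reaction without inhibitor and -100% = no enzyme wells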
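Reaction rates are the 30-min fluorescence difference (ex 525, em 598 nm) in wells containing 15 nM Sfp, 5 uM rhodamine-CoA and 12.5 uM BHQ-2-YbbR at pH 7.6 with 10 mM MgCl2.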
ClpP mod: qHTS Assay for Activators of ClpP; Potency, µM (titrated, usually from 57.5 µM), inactives show at the top dose activity change, negative = active; purified B. subtilis ClpP, FRET peptide cleavage, 20 min; AID 651965, 2013; 340,000 tested, 1.9% active; ATP-dependent Clp protease proteolytic subunit (Bacillus subtilis (strain 168)), P80244; active = well fitted falling curve with a large enough effect; inconclusive = small, poorly fitted or top-dose-only effect; inactive = no such curve, though single readings can be large or run the other way; note: the source files actives as falling curves though it sought activators and does not explain the sign; nearly all actives have a fitted effect of over 65% in size
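FRET quenching reversal measured ClpP activation: 10 microg/mL B. subtilis ClpP at pH 8 with the FRET-FV decapeptide, read at 430 nm after 320 nm excitation. The 20-min minus 0-min signal was scaled between DMSO/no-enzyme wells and ADEP (5.8 microM final).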
Epigenetic reg: epigenetic control regulation, reporter derepression. murine LDR cells, GFP reporter derepression, 30 h. Potency, µM (top dose mostly 53.9 µM), for inactives: at the highest dose GFP activation, hits mostly activators. 280,000 tested, 0.2% active. AID 1865; note: % of control where 0% means no effect; nearly all actives have a fitted effect of over 60% in size
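In this reporter-derepression format, murine cells bearing a silenced integrated CMV-GFP locus incubate with test compound (30 h, 37 C), then are washed and imaged; fluorescent objects of 20–120 um count as induced cells.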
The depositor's hits bear a star; ? = inconclusive; nt = no result given; ! = not active in a repeat; [ ] = dose if it differs, or a comment. The list is not random: actives were taken first. Their share in the collection is about 8.1%. Unless noted, calls come from the whole dose curve; as a rule, active = well fitted curve in the direction sought with a large enough effect; inconclusive = small, poorly fitted or top-dose-only effect, or another doubt; inactive = no such curve, though single readings can be large; an effect the other way counts as inactive or inconclusive. Potency is the fitted concentration of half-maximal effect.

SMILES	PINK1 modulator	Gal4-VP16 FLuc	RORgamma inh	Sfp inh	ClpP mod	Epigenetic reg
CC(C)c1ccc(N2C(=O)/C(=C/N(C)C)SC2=S)cc1	1%	?	23%	28%	0%	-1%
COc1ccc(-c2oc3cccnc3c2C#CC2(O)CCCCC2)cc1	-1%	?	7.1µM*	79µM*	5%	nt
CC(C)COc1ccc(C(=O)N(Cc2cccc(F)c2)C2CCS(=O)(=O)C2)cc1 (centres undefined)	4%	nt	nt	nt	0%	-1%
CC(/C=C/c1ccco1)=N\NC(=O)COc1ccc(C)c(C)c1	-2%	8.9µM*	?	?	nt	?
Cc1ccc([N+](=O)[O-])c(C(=O)N/N=C/c2cccs2)c1	2%	1.3µM*	1.4µM*	-6%	-1%	-1%
O=C1c2ccccc2NC(c2ccc(O)cc2)N1Cc1ccco1 (centres undefined)	1%	12%	40%	-20%	32µM*!	1%
O=C(O)/C=C/c1ccc2ccccc2n1	nt	-5%	44%	1%	-1%	-1%
O=C(/C=C/c1ccccc1)NC(NC(=S)Nc1cccc(Cl)c1)C(Cl)(Cl)Cl (centres undefined)	?	18µM*	?	11%	0%	-1%
Cc1cccc(OCCC(=O)NO)c1	4%	nt	nt	nt	2%	nt
C=CCNC(=S)Nc1ccc(C(N)=O)cc1	4%	-2%	0%	-2%	nt	-1%
CS(=O)(=O)c1cc([N+](=O)[O-])c(Sc2nc3ccccc3[nH]2)c([N+](=O)[O-])c1	0%[38.3 µM]	3.2µM*	2.5µM*	13µM*	-3%	-4%
CC(=O)c1cccc(NC(=O)c2cc3ccccn3n2)c1	1%	?	8.9µM*	14%	-2%	0%
Cc1ccccc1NC(=O)c1nc[nH]c1C(=O)NCc1ccccc1	-1%	5µM*	2.8µM*	7%	471%	-1%
CCNC(=S)NNC(=O)c1cc(-c2cc(C)ccc2C)nc2ccccc12	1%[38.3 µM]	-22%	0.35µM*	8%	23%	-1%
CC(C)(C)OC(=O)CNC(=O)c1[nH]cnc1C(=O)N[C@@H](CCCCNC(=O)OC(C)(C)C)C(=O)OC(C)(C)C	2%	?	?	20%	-1%	-1%
CSc1ccc(/C=C/C(=O)N2CCN(c3ccccn3)CC2)cc1	1%	-27%	13µM*	9%	-16%	nt
CCCCCn1c(N)c(C#N)c2nc3ccccc3nc21	2%[38.3 µM]	-4%	?	10%	?	1%
COc1cc(=O)n2c(c1C(=O)NC(C)c1ccco1)CCN(CC=C(C)C)CC2 (centres undefined)	-1%	nt	nt	nt	nt	nt
C=CCC(CC=C)(CNC(=O)C(=O)Nc1cc(C)ccc1OC)c1ccc(OC)c(OC)c1	1%	nt	nt	nt	-1%	1%
Cc1ccc(-c2cc(-c3n[nH]c(=S)o3)c3ccccc3n2)cc1	9%	4.5µM*	7.1µM*	-15%	20%	-5%
CCOc1ccc(OCC)c(NC(=O)CN2CCN(c3cccc(C)c3)CC2)c1	0%	2%	15%	25µM*	-6%	-1%
Cc1nc2sccn2c1CN1Cc2ccccc2OC(c2ccccc2F)C1 (centres undefined)	-1%	nt	nt	nt	nt	nt
COCCn1c(=NC(=O)c2sc3ccccc3c2Cl)sc2cc(S(N)(=O)=O)ccc21	13%	?	6%	-23%	22µM*	15%
O=C1Nc2ccc(Br)cc2/C1=C/C(=O)c1ccc2c(c1)OCO2	-2%	?	11µM*	56µM*	0%	1%
O=C1Nc2ccccc2/C1=C/c1ccccc1Cl	10%	-10%	?	-15%	?	nt
SMILES	PINK1 modulator	Gal4-VP16 FLuc	RORgamma inh	Sfp inh	ClpP mod	Epigenetic reg
COc1ccccc1Nc1cc(C(=O)NC2CCC(C)CC2)c2ccccc2n1 (centres undefined)	6%	nt	nt	nt	4%	4%
S=C(Nc1ccccc1Cl)Nc1ccc(Cl)cc1Cl	1%	1%	-35%	8%	-14%	3%
O=C(C[n+]1cccc2cc(Cl)ccc21)c1ccc2c(c1)CCCC2	1%	nt	nt	nt	-2%	nt
CCOC(=O)CSCC(NC(=O)OC(C)(C)C)C(=O)OCC (centres undefined)	0%	?	7.1µM*	15%	0%	-1%
CC(C)(C)OC(=O)NNC(=O)c1ccc(Cl)cc1	4%	-5%	-4%	-2%	-2%	0%
O/N=C/c1ccccc1OCc1ccccc1Cl	13%	-5%	-18%	13%	-2%	-1%
COC(=O)C1=C(Nc2ccccc2NC(=O)CCCC(=O)O)CSC1	4%	-7%	4%	79µM*	nt	9%
CCc1ccccc1NS(=O)(=O)c1cc(Br)cc2c1N(C(=O)C1CC1)CC2	6%	nt	nt	nt	-2%	0%
CCCn1c(CCC(=O)O)ccc1-c1ccccc1	-1%	3%	3%	-26%	nt	2%
Cc1onc(-c2ccccc2Cl)c1C(=O)NC(=S)Nc1ccccc1C(N)=O	0%	-13%	?	50µM*	-6%	1%
CCN(C(=O)c1cc2c(Cl)nc3ccccc3c2s1)c1cccc(Cl)c1	1%	nt	nt	nt	-4%	2%
O=C(Cc1ccccc1)Nc1ccc(N2CCCCC2)cc1	-2%	-14%	-12%	7%	-1%	-2%
Cc1nn2c(SCC(=O)c3cccs3)cc(C(C)(C)C)nc2c1-c1ccccc1	6%	7.1µM*	10µM*	7%	-3%	1%
CC1=C(C(=O)O)N2C(=O)C(NC(=O)c3nn(C)c(C)c3Cl)C2SC1 (centres undefined)	5%	-28%	-43%	11µM*	3%	-7%
N#C/C(=C(/O)c1ccc(Br)s1)c1nc2ccccc2[nH]1	14%	0%	1µM*	17%	-11%	nt
COc1ccc(NC(=O)c2cc(-c3ccc(C)o3)nc3ccccc23)c(OC)c1	5%	nt	nt	nt	-9%	nt
Cc1ccc(C#CC2C=CC(Oc3ccc4c(c3)OCO4)C(CO)O2)c(C)c1 (centres undefined)	nt	-6%[10 µM]	18%[10 µM]	29%	nt	1%[10.1 µM]
COc1cccc(CN(C)C(=O)c2cc(-c3ccc(F)cc3)nc3ccccc23)c1	-1%	6%	-3%	22µM*	-10%	nt
Cc1nc2ccc(NC(=O)N3CCSCC3)cc2nc1C	1%	10%	30%	17%	25µM*	0%
O=C(O[C@H]1[C@H](Cc2ccccc2)NS(=O)(=O)[C@H]2CC3C=C[C@]12O3)c1ccc(Br)cc1	nt	nt	nt	nt	-2%	nt
